This note sets out measurements from PubChem BioAssay.

SMILES strings stand for the structures. Calls of active or inactive are those of the source. Unless noted, no rule for the calls is given here.

Assay [1] has as its system Wnt5a (protein binding on small-molecule microarray). The assay is described as follows: small molecules binding Wnt5a protein – biophysical, small-molecule microarray, 635/667 nm fluorescence, primary screen (AID 1142).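 Also: fluorescence read at 667 nm with signal to noise per printed feature.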 The conditions noted are these: 635 nm fluorescence, higher = more signal.
The nature of assay [2]: ATP-based viability of Huh7 replicon cells – cell-based, CellTiter-Glo luminescence, basal, 48 h, cytotoxicity control for HCV replication inhibitor project, primary screen (AID 1143).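 Also: Huh7 hepatoma cells carrying a hepatitis C replication reporter with no stimulus; test concentration not given here.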 The conditions noted are these: higher = more signal, called active from +8 up or from −8 down. Background: In antiviral work, replicon cells carry a viral genome segment that copies itself.
Assay [3] in a line: Pseudomonas biofilm growth suppression – PAO1 strain, BacTiter-Glo luminescence, LB-PBS, primary screen (AID 1144). The conditions noted are these: P. aeruginosa PAO1 biofilm, 12 h, higher = more signal.
Assay [4] in a line: basal CRE-LacZ reporter activity in PC12 – cell-based, unstimulated, primary screen (AID 1145). The following applies: no forskolin, luminescence, 4.5 h, higher = more signal, called active from +8 up or from −8 down.
Assay [5] in a line: forskolin-driven CRE-LacZ activity in PC12 – cell-based, CRE-LacZ reporter, forskolin-stimulated, primary screen (AID 1146).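 Also: PC12 cells with 6xCRE LacZ reporter stimulated by forskolin 10 µM; beta-galactosidase reporter signal reflecting CREB driven transcription.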 The conditions noted are these: luminescence, 4.5 h, higher = more signal, called active from +8 up or from −8 down.
The target in assay [6] is Streptavidin (Streptomyces avidinii) (UniProt P22629). As to the kind of experiment: compounds binding control protein streptavidin – biophysical, small-molecule microarray, 635/667 nm fluorescence, artefact control for SMM compound annotation, primary screen (AID 1147).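 Also: signal reflects streptavidin binding to arrayed compounds as a control protein.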 The conditions noted are these: higher = more signal.
Assay [7] is described as follows: probe aInhba binding on compound microarray – biochemical, small-molecule microarray, 635/667 nm fluorescence, primary screen (AID 1148).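 Also: score merges 667nm spot fluorescence with signal-to-noise for antibody binding to printed compounds.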 The conditions noted are these: higher = more signal.
Assay [8] has as its target Torsin-1A (Homo sapiens) (UniProt O14656). As to the kind of experiment: TOR1A wild-type binding on microarray – cell lysate, small-molecule microarray, lysate, 635/667 nm, primary screen (AID 1149). The following applies: COS7 hTOR1A-WT lysate, 635 nm fluorescence, higher = more signal.
Assay [9] shares this target. As to the kind of experiment: torsin A mutant lysate binding on microarrays – cell lysate, small-molecule microarray, COS7 lysate, 635/667 nm fluorescence, primary screen (AID 1150).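 Also: score pools 667 nm emission and signal to noise measuring lysate protein binding.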 The conditions noted are these: COS7 hTOR1A mutant lysate, 635 nm fluorescence, higher = more signal.
The test system of assay [10] is Sonic hedgehog protein (Shh). The assay is described as follows: Sonic hedgehog microarray binding compounds – biochemical, small-molecule microarray, 635/667 nm fluorescence, primary screen (AID 1151).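 Also: Shh protein binding to compounds spotted on small-molecule microarray slides; score combines spot fluorescence intensity with signal-to-noise across triplicate slides.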 The conditions noted are these: 635 nm fluorescence, higher = more signal.

Chain of Streptavidin (Streptomyces avidinii) (P22629 whole entry, looked up): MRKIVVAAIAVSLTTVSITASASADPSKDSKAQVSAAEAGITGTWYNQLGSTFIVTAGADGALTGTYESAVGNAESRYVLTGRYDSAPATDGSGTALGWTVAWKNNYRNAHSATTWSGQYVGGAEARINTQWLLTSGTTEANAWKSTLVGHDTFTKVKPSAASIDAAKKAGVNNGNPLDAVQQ
Chain of Torsin-1A (Homo sapiens) (O14656 whole entry, looked up): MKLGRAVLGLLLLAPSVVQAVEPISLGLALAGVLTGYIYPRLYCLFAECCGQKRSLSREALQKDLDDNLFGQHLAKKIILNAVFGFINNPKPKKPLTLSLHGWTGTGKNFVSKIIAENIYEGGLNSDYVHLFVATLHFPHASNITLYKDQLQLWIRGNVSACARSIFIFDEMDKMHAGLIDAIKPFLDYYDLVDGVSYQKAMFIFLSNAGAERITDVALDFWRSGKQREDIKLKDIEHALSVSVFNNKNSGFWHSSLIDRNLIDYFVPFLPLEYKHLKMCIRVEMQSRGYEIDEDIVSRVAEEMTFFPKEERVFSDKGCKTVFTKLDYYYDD

For the compound `O=C1C2C=CC(C(O)c3ccc(F)cc3)N(Nc3ccc([N+](=O)[O-])cc3)C2C(=O)N1c1ccccc1` (stereo not given), the composite z-score in assay [1] was 0.241; in assay [6], 1.39; in assay [7], 0.0487; with Torsin-1A (Homo sapiens) [8] it was -0.232; with Torsin-1A (Homo sapiens) [9] it was 0.187; in assay [10], -0.241. Moreover, the z-score in assay [2] was -0.0129 (inactive); in assay [3], -0.615 (inactive); in assay [4], -0.415 (inactive); in assay [5] it was 0.15 (inactive).
On to `COCC(=C=CC[C@H](O)c1ccccc1OCCO)CCO`, for which the composite z-score in assay [1] was 0.0821; in assay [6], -0.193; in assay [7], 0.115; in the assay with Torsin-1A (Homo sapiens) [8], 0.871; with Torsin-1A (Homo sapiens) [9] it was 0.542; in assay [10], 1.09. The z-score in [2] is -0.231 (inactive); in assay [3], -0.109 (inactive); in assay [4], 2.48 (inactive); in [5], 1.01 (inactive).
As to `COc1ccc(C#Cc2ccc3c(c2)[C@]2(C(=O)N3)[C@H](c3ccc(O)cc3)N3[C@H](c4ccccc4)[C@H](c4ccccc4)OC(=O)[C@H]3[C@@H]2C(=O)N2CCc3cc(OC)c(OC)cc3C2)cc1`, the composite z-score in [1] was 0.636; in assay [6] it was 1.13; in assay [7], -0.0521; with Torsin-1A (Homo sapiens) [8], 0.135; with Torsin-1A (Homo sapiens) [9] it was 0.0243; in assay [10] it was 1.78. The z-score in assay [2] was -0.678 (inactive); in assay [3] it was -0.0604 (inactive); in assay [4] it was 0.155 (inactive); in [5], 0.102 (inactive).
`[N-]=[N+]=Nc1ccccc1[C@H]1OC(c2ccc(OCCCO)cc2)=N[C@@]1(CCS(=O)(=O)c1ccccc1)C(=O)NCc1ccccc1`: the composite z-score came out at 0.768 in [1]; 1.47 in [6]; 0.204 in assay [7]; 0.503 in the assay with Torsin-1A (Homo sapiens) [8]; 0.786 in the assay with Torsin-1A (Homo sapiens) [9]; 0.0239 in [10]. Moreover, the z-score in assay [2] was -2.65 (inactive); in [3] it was 0.0905 (inactive); in assay [4] it was 1.26 (inactive); in assay [5] it was -0.504 (inactive).
Consider `O=C1C2C=CC(C(O)c3cc(C(F)(F)F)cc(C(F)(F)F)c3)N(Nc3ccccc3)C2C(=O)N1c1ccccc1` (stereo not given), for which the composite z-score is 0.0943 in assay [1]; -0.374 in assay [6]; -0.0136 in [7]; 0.702 in the assay with Torsin-1A (Homo sapiens) [8]; 1.18 in the assay with Torsin-1A (Homo sapiens) [9]; -0.857 in assay [10]. Moreover, the z-score is -1.01 (inactive) in [2], -1.35 (inactive) in [3], -0.326 (inactive) in assay [4] and 0.501 (inactive) in assay [5].
Consider `CC(C)NC(=O)[C@@]1(Cc2ccccc2I)c2ccccc2C(=O)N(Cc2ccccc2Cl)[C@H]1c1ccc(CO)cc1`, for which the composite z-score is 0.361 in [1]; 0.746 in [6]; -0.0557 in [7]; 0.214 with Torsin-1A (Homo sapiens) [8]; 0.891 with Torsin-1A (Homo sapiens) [9]; 1 in assay [10]. The z-score in assay [2] is -2.21 (inactive); in assay [3], 0.5 (inactive); in assay [4], -0.464 (inactive); in assay [5], -0.0764 (inactive).
`COC(=O)c1c(CC[C@@H](CO)NC(=O)N[C@H](Cc2ccccc2)Cn2cc(-c3ccccn3)nn2)oc(C(C)=O)c1C(=O)OC`: the composite z-score is -0.293 in assay [1]; 0.946 in [6]; -0.105 in assay [7]; 0.813 in the assay with Torsin-1A (Homo sapiens) [8]; 0.0502 in the assay with Torsin-1A (Homo sapiens) [9]; 0.248 in [10]. Besides, the z-score in assay [2] is -0.105 (inactive); in assay [3] it was 0.542 (inactive); in assay [4] it was 0.367 (inactive); in [5] it was 0.453 (inactive).
Take `[N-]=[N+]=NCc1ccccc1[C@@H]1OC(c2ccc(OCCCO)cc2)=N[C@]1(CCS(=O)(=O)c1ccccc1)C(=O)N1CCCCC1`: the composite z-score in assay [1] is 0.571; in assay [6], 1.19; in [7] it was 0.531; with Torsin-1A (Homo sapiens) [8], 0.292; with Torsin-1A (Homo sapiens) [9] it was 0.447; in [10] it was -0.0529. The z-score in [2] is -2.09 (inactive); in [3], 0.406 (inactive); in [4], 5.06 (inactive); in [5], 0.243 (inactive).
As to `CCN(CC)c1ccc(N2CC=CC34O[C@@H]5/C=C\CCC(C)OC(=O)C5[C@H]3C(=O)N(CCCCCO)[C@@H]4C2=O)cc1` (stereo not given in full), the composite z-score in assay [1] was -0.408; in assay [6], -1.1; in [7], -0.016; in the assay with Torsin-1A (Homo sapiens) [8], -1.47; with Torsin-1A (Homo sapiens) [9] it was -1.59; in [10], -0.0874. The z-score is 0.16 (inactive) in assay [2], 1.24 (inactive) in assay [3], 1.16 (inactive) in assay [4] and -0.418 (inactive) in assay [5].
For `CO[C@H]1O[C@H](CO)[C@@H](OC(=O)Nc2ccccc2-c2ccccc2)[C@H](OC(=O)Nc2ccccc2-c2ccccc2)[C@@H]1OC(=O)Nc1ccccc1-c1ccccc1`, the composite z-score worked out at 0.689 in assay [1]; 1.08 in assay [6]; 0.173 in assay [7]; 0.1 with Torsin-1A (Homo sapiens) [8]; 0.53 in the assay with Torsin-1A (Homo sapiens) [9]; 1.37 in assay [10]. Moreover, the z-score in [2] is -3.41 (inactive); in assay [3] it was -0.399 (inactive); in assay [4], 0.391 (inactive); in assay [5], 0.0225 (inactive).
